In PubChem BioAssay one finds z-score data, which are given here for seven molecules.

Values joined by “and” are separate entries in the source; they are usually repeats but may differ in a detail not shown here. Equal values may be shown once.

The nature of the assay: compound effects on differentiated 3T3-L1 adipocyte viability – cell-based, 3T3-L1 adipocytes, calcein-AM fluorescence, 48 h, basal, profiling panel (AID 1163). Also: test concentration not given here. The note with it: 3T3-L1 adipocytes viability, higher = more signal.
Turning to `CC(C)OC(=O)C=C1C[C@@H](c2ccccc2)O[C@@H](c2ccccc2)O1`, the z-score is 0.211 and 0.24.
Take `COC(=O)C1=C(C)N(Cc2ccccc2)C2=C(C(=O)c3ccccc3)[C@H](c3ccccc3)[C@@](O)(C(=O)OC)C(=O)N2[C@@H]1c1ccccc1`: the z-score is -0.154 and -0.936.
Then `COC(=O)[C@@]1(Cc2ccc(F)cc2)[C@H]2c3cc(C(=O)N4CCCC4)n(Cc4c(CO)[nH]cc(C)c4=O)c3C[C@H]2CN1C(=O)c1ccccc1`, with 0.284 and -0.41; and `C[N+](C)(C)CCCCCCNC(=O)[C@H]1C[C@H]2C(=O)N[C@@H](CCCC[N+](C)(C)C)C(=O)N2[C@H]1c1ccc(O)cc1`, with 0.222 and -0.596; and `CC(CO)N1C(=O)[C@@H]2C3C(=O)OCCC=C[C@H]3OC23C=CCN(CCN2CCOCC2)C(=O)[C@@H]13` (some centres not stated), with -0.465 and 0.0431.
Then `CCCC[C@@H]1CN2[C@H](c3ccc(Br)cc3)[C@@H](C)CC[C@H]2C(=O)O1`, with -1.1 and -0.272; and `CO[C@H]1COC(=O)CC=C[C@H](C)[C@H](OC)COC(=O)[C@@H](C)COC(=O)CC=C[C@@H]1C`, with 0.0599 and 0.0256.
